Screening results as filed in PubChem.
An excerpt weighted towards active compounds, which were near 19% of everything screened.
KB-3-1 tox: qHTS assay for MDR1-selective chemotherapeutics: Primary screen using the parental adenocarcinoma cell KB-3-1. KB-3-1 viability, CellTiter-Glo ATP luminescence, 72 h. Potency, µM (doses to about 46.1 µM), actives largely listed as cytotoxic. actives 1.4% (n = 400,000). AID 1347075, 2019; also: nearly all actives have a fitted effect of over 60% in size
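Cytotoxicity in the drug-sensitive parental line KB-3-1 was scored as loss of CellTiter-Glo luminescence following 72 h incubation with compound. Values come from curve fitting of normalized concentration-response data.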
KB-V1 MDR tox: qHTS assay for MDR1-selective chemotherapeutics: Primary screen using the drug-selected MDR subline cells KB-V1; KB-V1 MDR cells viability, CellTiter-Glo, 72 h; Potency, µM (doses to about 46.1 µM), actives largely listed as cytotoxic; actives 3.4% (n = 400,000); AID 1347076, 2019; also: nearly all actives have a fitted effect of over 60% in size
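KB-V1 cells (P-gp-expressing MDR subline of KB-3-1) in phenol-red-free DMEM with 10% FBS were exposed to library compounds over a concentration series for 72 h at 37 degrees C. Viability read by CellTiter-Glo luminescence; concentration-effect curves fitted after normalization.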
HT1080 IDH1KD tx: qHTS for induction of synthetic lethality in tumor cells producing 2HG: qHTS for the HT-1080-IDH1KD cell line; actives 2% (n = 360,000); Potency, µM (highest dose often 46.1 µM), for the others: at the highest dose activity, negative = toxicity, most hits filed as cytotoxic; HT-1080 IDH1 knockdown viability, ATP luminescence, 48 h;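 also: 0% = DMSO wells and -100% = cell-free medium wells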
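Viability of IDH1-knockdown HT-1080 fibrosarcoma cells was assessed by CellTiter-Glo after 48 h at 37 °C with titrated compound; concentration-effect curves were classified by fit quality and response size.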
HT1080NT lethal: qHTS for induction of synthetic lethality in tumor cells producing 2HG: qHTS for the HT-1080-NT fibrosarcoma cell line; HT-1080-NT fibrosarcoma viability, CellTiter-Glo ATP luminescence, 48 h; actives 1.6% (n = 360,000); Potency, µM (doses to about 46.1 µM), without a hit: at the highest dose activity, negative = less viability, usual class: cytotoxic;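 also: NT is the 2HG producing partner of a matched IDH1 knockdown line; 0% = DMSO-treated cells and -100% = media-only wells without cells; nearly all actives have a fitted effect of over 55% in size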
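750 cells/well, RPMI + 5% FBS; 2 h settle, compound pin-transfer, 48 h at 37 degrees C. CellTiter-Glo 10 min RT, luminescence. Normalized to DMSO and media-only wells.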
TDP1 cell CPT: qHTS for Inhibitors of human tyrosyl-DNA phosphodiesterase 1 (TDP1): qHTS in cells in presence of CPT; chicken DT40 Tdp1-/-;hTDP1 cells + 20 nM CPT, ATP luminescence, 48 h; Potency, µM (top dose mostly 46.2 µM), without a hit: top-dose activity change, negative = growth inhibition, actives largely listed as inhibitors; actives 12% (n = 420,000); AID 686979, 2013; also: nearly all actives have a fitted effect of over 55% in size
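Chicken DT40 Tdp1-/- cells complemented with human TDP1, 400 cells/well, exposed to compounds plus 20 nM camptothecin for at least 48 h at 37 C; viability read as ATP content by CellTiter-Glo luminescence.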
TDP1 cell noCPT: qHTS for Inhibitors of human tyrosyl-DNA phosphodiesterase 1 (TDP1): qHTS in cells in absence of CPT; DT40 Tdp1-/- hTDP1 cells, no CPT, ATP luminescence, 48 h; Potency, µM (series often up to 46.2 µM), for the others: top-dose activity change, negative = growth inhibition, most hits filed as inhibitors; actives 15% (n = 420,000); also: nearly all actives have a fitted effect of over 55% in size
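Chicken DT40 Tdp1-/- cells stably complemented with human TDP1 were seeded at 400 cells/well with DMSO in place of 20 nM camptothecin. After compound pinning, cells grew at least 48 hr at 37 °C; viability read by CellTiter-Glo luminescence.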
Numbers without * were called inactive; i = inactive; ? = inconclusive; . = not tested or not shown; [ ] = remark or other dose. Calls follow the shape of the dose curve; as a rule, active = well fitted curve in the direction sought with a large enough effect; inconclusive = small, poorly fitted or top-dose-only effect, or another doubt; inactive = no such curve, though single readings can be large; an effect the other way counts as inactive or inconclusive. Unless noted, % is scaled to controls: 0 for no effect and ±100 for the full control effect; potency is read from the fitted curve at half-maximal effect.

SMILES	KB-3-1 tox	KB-V1 MDR tox	HT1080 IDH1KD tx	HT1080NT lethal	TDP1 cell CPT	TDP1 cell noCPT
CN(CC(=O)N1CCN(c2cccc(Cl)c2)CC1)S(=O)(=O)c1cnc[nH]1	i	i	5%	6%	3%	3%
C/C(=N/Nc1ncc(Br)cn1)c1ccc([N+](=O)[O-])cc1	i	i	9%	9%	-14%	-7%
CN(CC(=O)Nc1cccc(S(=O)(=O)NC2=NCCCCC2)c1)Cc1ccc(C(C)(C)C)cc1	i	?	-18%	?	29µM*	21µM*
Cc1ccc(C)c(NC(=O)CN(C)C(=O)COc2cccc3c2OC(C)(C)C3)c1	i	i	6%	1%	5%	-6%
COc1ccc(-c2oc(=O)c3cc(OC)c(OC)cc3c2/C=C/c2ccc(OC(C)=O)cc2)cc1	i	i	?	-22%	21µM*	9.2µM*
N#Cc1cccnc1N1CCN(C(=O)c2ccc3c(c2)S(=O)(=O)c2ccccc2C3=O)CC1	i	i	-6%	-4%	26µM*	?
COc1ccccc1NC(=O)CSc1n[nH]c(-c2ccco2)n1	i	?	-4%	-1%	7%	-16%
COc1cc(C2Nc3ccccc3C(=O)N2Cc2ccco2)ccc1O (stereo not drawn)	i	i	.	.	?	?
Cc1cccc(-n2ncc3c(NC4CCCCC4)ncnc32)c1	i	i	-14%	-16%	?	?
Cc1ccc(C)c(-c2nnc(NC(=O)Cc3ccc(F)cc3)o2)c1	?	?	1%	0%	12µM*	10µM*
c1ccc(Nc2nc(N3CCCC3)nc(N3CCOCC3)n2)cc1	i	i	.	.	.	.
COc1ccc(CCn2c(C(C)C)nc3oc4ccccc4c(=O)c3c2=O)cc1	i	i	-1%	-8%	?	29µM*
CC(C)(C)c1ccc(C(=O)CS(=O)(=O)c2ccccc2)cc1	i	i	-8%	-7%	?	16µM*
Cc1ccc(C(C(=O)NCC2CCCO2)N(Cc2ccccc2)C(=O)c2ccc(-c3ccccc3)[nH]2)o1 (stereo not drawn)	i	i	?	-27%	?	?
CC(C)CNC(=O)COc1cccc(C(=O)NCc2ccccc2)c1	i	i	10%	12%	15%	5%
CC1(C(=O)NCCC#N)CCN1C(=O)Cc1ccc(-c2ccccc2)cc1 (stereo not drawn)	?	?	-12%	4%	?	?
Cc1cccc(C)c1OCc1cc(=O)n2ccsc2n1	i	i	.	.	-26%	?
COc1cc(/C=C(/C(=O)c2cccs2)c2nc3ccccc3[nH]2)ccc1O	?	16µM*	5µM*	7.9µM*	?	18µM*
COc1ccc(-c2cnc(C)o2)cc1S(=O)(=O)Nc1ccc(OC(F)(F)F)cc1	i	i	.	.	-24%	-18%
Cc1ccc(C)c(NC(=O)c2cnc(N3CCCC3)nc2C)c1	i	i	.	.	-23%	?
Cc1ccc(C2CC(c3ccc(NS(C)(=O)=O)cc3)=NN2C(=O)c2ccco2)cc1 (stereo not drawn)	i	i	-24%	-13%	-5%	?
CCCCNC(=O)c1sc2ncnc(NCC3CCCO3)c2c1C (stereo not drawn)	.	.	.	.	20%[9.04 µM]	-14%
CCOc1ccc(C2=NC(c3cccs3)=Nc3ccc(C(C)C)cc3N2)cc1	i	i	.	.	?	?
CCOc1ccc(OCC)c(S(=O)(=O)n2ccnc2C)c1	i	i	2%	1%	-13%	-12%
Cn1cccc1C(=O)N1CCC2(CCCN(c3cccc(-c4ccccc4)c3)C2)CC1	.	.	.	.	?	13µM*
SMILES	KB-3-1 tox	KB-V1 MDR tox	HT1080 IDH1KD tx	HT1080NT lethal	TDP1 cell CPT	TDP1 cell noCPT
CC(C)CN1C(=O)c2ccc(NC(=O)c3cccs3)cc2C1=O	i	13µM*	?	3%	?	18µM*
CC1CCCC(C)N1C(=O)CN1C(=O)NC2(CCOc3ccccc32)C1=O (stereo not drawn)	i	i	-14%	-11%	14%	-24%
Cc1nnsc1C(=O)NC1CCCc2c1cnn2-c1ccc(F)cc1F (stereo not drawn)	i	?	-15%	7.3µM*	6.5µM*	5.8µM*
CCCCNC(=O)c1ccc2nc(CC)c(N(C)Cc3cccs3)n2c1	i	i	0%	1%	18µM*	?
COc1cccc(/C=C2\SC(=S)N(c3cccnc3)C2=O)c1OC	i	i	7%	9%	0%	4%
Cc1cccc(-n2ncc3c2CCCC3NC(=O)c2ccc[n+]([O-])c2)c1C (stereo not drawn)	i	?	-3%	-1%	12µM*	?
CCn1cc2c(n1)-c1c(oc(C(=O)Nc3cccc(C(F)(F)F)c3)c1C)CC2	.	.	.	.	-21%	-27%
c1nnc(NCNc2nncs2)s1	i	i	-22%	-13%	?	?
COC(=O)N/N=C/c1cc(Cl)cc(Cl)c1OCc1ccccc1F	i	i	3%	12%	?	18µM*
C(=C\c1ccnc2ccccc12)/c1ccccc1	i	?	.	.	?	13µM*
Cc1ccccc1-c1cc2nc(NCc3cccnc3)n(C)c(=O)c2s1	i	i	?	-15%	?	?
Cn1cccc1C(=O)N1CCC2(CC1)CCN(c1cccc(-c3ccccc3)c1)CC2	.	.	.	.	16µM*	?
CCOc1ccccc1N=Nc1c(C)[nH]n(C(N)=S)c1=O	i	?	13%	16%	?	15µM*
